Laboratory results: PubChem BioAssay (NCATS)
Inconclusive results are not listed. Entries that show only a call come without a potency. Active and inactive are the calls of the source. The call rests on the fitted dose curve; in most records, active means well fitted curve in the direction sought with a large enough effect; inconclusive means small, poorly fitted or top-dose-only effect, or another doubt; inactive means no such curve, though single readings can be large; an effect the other way counts as inactive or inconclusive.

experiment: qHTS of pediatric cancer cell lines to identify multiple opportunities for drug repurposing: Confirmatory screen for NB1643 cells (AID 1347109); conditions: NB1643 neuroblastoma cell viability; series mostly up to 45.9 µM; further: nearly all actives have a fitted effect of over 45% in size
In short: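 Cells (500-1,000/well) in growth media were settled 5 h at 37 degrees C, then given compounds for 48 h. Viability was read as CellTiter-Glo luminescence. Primary runs used MIPE at 11 points (0.78 nM-46 µM) and NPC at 8 points (0.59 nM-46 µM); follow-ups used 11 points.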
Potency means the concentration at half of the fitted maximal effect.

SMILES | Potency
CC1(C)O[C@H]2C[C@@H]3[C@H]4CCC5=CC(=O)C=C[C@]5(C)[C@@]4(F)[C@@H](O)C[C@]3(C)[C@]2(C(=O)CO)O1 | inactive
O=C1NC(=O)C(=Cc2ccc3c(c2)OC(F)(F)O3)S1 | inactive
CC1(C)S[C@H]2[C@H](NC(=O)[C@@H](N)c3ccc(O)cc3)C(=O)N2[C@@H]1C(=O)O | inactive
Cc1[nH]c(C=C2C(=O)Nc3ccc(S(=O)(=O)Cc4c(Cl)cccc4Cl)cc32)c(C)c1C(=O)N1CCC[C@H]1CN1CCCC1 | 11.7 µM (active)

experiment: qHTS of pediatric cancer cell lines to identify multiple opportunities for drug repurposing: Confirmatory screen for A673 cells (AID 1347110); conditions: A673 Ewing sarcoma cell viability; series mostly up to 45.9 µM;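 further: cells exposed to compound for 48 h before the viability read; nearly all actives have a fitted effect of over 65% in size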
In short: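 Concentration-response curves came straight from titrations: 11 points (0.78 nM to 46 µM) for MIPE and several concentrations (0.59 nM to 46 µM) for NPC in primary, 11 points in follow-up. Readout: ATP luminescence at 48 h.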

SMILES | Potency
CC1(C)O[C@H]2C[C@@H]3[C@H]4CCC5=CC(=O)C=C[C@]5(C)[C@@]4(F)[C@@H](O)C[C@]3(C)[C@]2(C(=O)CO)O1 | inactive
CCOc1ccc(Nc2nc(-c3c(C)nc4ccccn34)cs2)cc1 | 0.131 µM (active)
CC1(C)S[C@H]2[C@H](NC(=O)[C@@H](N)c3ccc(O)cc3)C(=O)N2[C@@H]1C(=O)O | inactive
Cc1[nH]c(C=C2C(=O)Nc3ccc(S(=O)(=O)Cc4c(Cl)cccc4Cl)cc32)c(C)c1C(=O)N1CCC[C@H]1CN1CCCC1 | 13.1 µM (active)
N[C@@]1(C(=O)O)CS(=O)(=O)[C@H]2[C@H](C(=O)O)[C@H]21 | inactive
